What all share (experiment): PBM; 200 nM protein, PBS
Common to all, as to conditions: dsDNA, one strand shown

In assay [1] the target is T1, SIX6 (Homo sapiens, UniProt O95475 114-200, L167I).
T1 sequence: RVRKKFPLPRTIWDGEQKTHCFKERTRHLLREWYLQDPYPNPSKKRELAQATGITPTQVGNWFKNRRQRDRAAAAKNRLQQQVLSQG

Assay [2] has as its target T2, SIX6 (Homo sapiens, UniProt O95475 114-200, L143V).
T2 sequence: T1 sequence with L30V, I54L

The target of assay [3] is T3, SIX6 (Homo sapiens, UniProt O95475 114-200, H141N).
T3 sequence: T1 sequence with H28N, I54L

The target of assay [4] is T4, SIX6 (Homo sapiens, UniProt O95475 114-200, T165P).
T4 sequence: T1 sequence with T52P, I54L

The target in assay [5] is T5, SIX6 (Homo sapiens, UniProt O95475 114-200, L167M).
T5 sequence: T1 sequence with I54M

Assay [6] concerns the target T6, SIX6 (Homo sapiens, UniProt O95475 114-200, L143M).
T6 sequence: T1 sequence with L30M, I54L

The target in assay [7] is T7, SIX6 (Homo sapiens, UniProt O95475 114-200, L143I).
T7 sequence: T1 sequence with L30I, I54L

In assay [8] the target is T8, SIX6 (Homo sapiens, UniProt O95475 114-200, T165G).
T8 sequence: T1 sequence with T52G, I54L

The target in assay [9] is T9, SIX6 (Homo sapiens, UniProt O95475 114-200, T139Q).
T9 sequence: T1 sequence with T26Q, I54L

The target of assay [10] is T10, SIX6 (Homo sapiens, UniProt O95475 114-200, T165A).
T10 sequence: T1 sequence with T52A, I54L

Assay [11] concerns the target T11, SIX6 (Homo sapiens, UniProt O95475 114-200, L167V).
T11 sequence: T1 sequence with I54V

Assay [12] has as its target T12, SIX6 (Homo sapiens, UniProt O95475 114-200).
T12 sequence: T1 sequence with I54L

In assay [13] the target is T13, SIX6 (Homo sapiens, UniProt O95475 114-200, T165I).
T13 sequence: T1 sequence with T52I, I54L

Assay [14] concerns the target HOXA2 (Homo sapiens, UniProt O43364 129-215, R185T).
Assay [15] has as its target HOXA2 (Homo sapiens, UniProt O43364 129-215, R185K).
In assay [16] the target is HOXA2 (Homo sapiens, UniProt O43364 129-215, Y150S).
Sequence of HOXA2 (Homo sapiens, UniProt O43364 129-215, Y150S) (O43364 129-215 Y150S): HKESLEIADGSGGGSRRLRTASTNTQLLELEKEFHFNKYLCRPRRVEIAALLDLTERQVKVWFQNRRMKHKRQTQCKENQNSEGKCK
The target of assay [17] is HOXA2 (Homo sapiens, UniProt O43364 129-215).
Sequence of HOXA2 (Homo sapiens, UniProt O43364 129-215) (O43364 129-215): as the sequence (O43364 129-215 Y150S) above, with S22Y counted along it

Positions count from the first letter of the chain named.

Sequence of HOXA2 (Homo sapiens, UniProt O43364 129-215, R185T) (O43364 129-215 R185T): as the sequence (O43364 129-215 Y150S) above, with S22Y, R57T counted along it
Sequence of HOXA2 (Homo sapiens, UniProt O43364 129-215, R185K) (O43364 129-215 R185K): as the sequence (O43364 129-215 Y150S) above, with S22Y, R57K counted along it

On to CGCTCCGC, for which the binding signal in assay [1] is 8.79 upbm affinity estimate (log intensity, higher = more binding, comparable within an allelic series); in [2] it was 8.89 upbm affinity estimate (log intensity, higher = more binding, comparable within an allelic series); in assay [3], 8.83 upbm affinity estimate (log intensity, higher = more binding, comparable within an allelic series); in assay [4] it was 8.94 upbm affinity estimate (log intensity, higher = more binding, comparable within an allelic series); in assay [5], 8.9 upbm affinity estimate (log intensity, higher = more binding, comparable within an allelic series); in assay [6], 8.87 upbm affinity estimate (log intensity, higher = more binding, comparable within an allelic series). Besides, the binding signal is 8.84 upbm affinity estimate (log intensity, higher = more binding, comparable within an allelic series) in assay [7]; 8.81 upbm affinity estimate (log intensity, higher = more binding, comparable within an allelic series) in assay [8]; 8.84 upbm affinity estimate (log intensity, higher = more binding, comparable within an allelic series) in assay [9]; 8.85 upbm affinity estimate (log intensity, higher = more binding, comparable within an allelic series) in assay [10]; 8.79 upbm affinity estimate (log intensity, higher = more binding, comparable within an allelic series) in assay [11]; 8.81 upbm affinity estimate (log intensity, higher = more binding, comparable within an allelic series) in [12]. For the same sequence, the binding signal in assay [13] was 8.82 upbm affinity estimate (log intensity, higher = more binding, comparable within an allelic series).
Take CTGGCCCA: the binding signal was 8.9 upbm affinity estimate (log intensity, higher = more binding, comparable within an allelic series) in [1]; 8.81 upbm affinity estimate (log intensity, higher = more binding, comparable within an allelic series) in assay [2]; 8.95 upbm affinity estimate (log intensity, higher = more binding, comparable within an allelic series) in assay [3]; 8.96 upbm affinity estimate (log intensity, higher = more binding, comparable within an allelic series) in assay [4]; 8.89 upbm affinity estimate (log intensity, higher = more binding, comparable within an allelic series) in assay [5]; 8.86 upbm affinity estimate (log intensity, higher = more binding, comparable within an allelic series) in [6]. Further, the binding signal in assay [7] was 8.87 upbm affinity estimate (log intensity, higher = more binding, comparable within an allelic series); in assay [8] it was 8.92 upbm affinity estimate (log intensity, higher = more binding, comparable within an allelic series); in assay [14], 7.24 upbm affinity estimate (log intensity, higher = more binding, comparable within an allelic series); in [9], 8.93 upbm affinity estimate (log intensity, higher = more binding, comparable within an allelic series); in assay [10] it was 8.92 upbm affinity estimate (log intensity, higher = more binding, comparable within an allelic series); in [15], 10.3 upbm affinity estimate (log intensity, higher = more binding, comparable within an allelic series). The binding signal in assay [11] was 8.88 upbm affinity estimate (log intensity, higher = more binding, comparable within an allelic series); in [12], 8.94 upbm affinity estimate (log intensity, higher = more binding, comparable within an allelic series); in assay [13], 8.95 upbm affinity estimate (log intensity, higher = more binding, comparable within an allelic series); in [16], 10.4 upbm affinity estimate (log intensity, higher = more binding, comparable within an allelic series); in [17], 7.1 upbm affinity estimate (log intensity, higher = more binding, comparable within an allelic series).
For the sequence CGGGCCGC, the binding signal was 9.03 upbm affinity estimate (log intensity, higher = more binding, comparable within an allelic series) in assay [1]; 8.81 upbm affinity estimate (log intensity, higher = more binding, comparable within an allelic series) in assay [2]; 9.05 upbm affinity estimate (log intensity, higher = more binding, comparable within an allelic series) in [3]; 8.75 upbm affinity estimate (log intensity, higher = more binding, comparable within an allelic series) in [4]; 8.94 upbm affinity estimate (log intensity, higher = more binding, comparable within an allelic series) in assay [5]; 8.95 upbm affinity estimate (log intensity, higher = more binding, comparable within an allelic series) in assay [6]. In addition, the binding signal in [7] is 8.91 upbm affinity estimate (log intensity, higher = more binding, comparable within an allelic series); in assay [8], 8.87 upbm affinity estimate (log intensity, higher = more binding, comparable within an allelic series); in [9], 8.94 upbm affinity estimate (log intensity, higher = more binding, comparable within an allelic series); in assay [10], 9.01 upbm affinity estimate (log intensity, higher = more binding, comparable within an allelic series); in [11] it was 8.94 upbm affinity estimate (log intensity, higher = more binding, comparable within an allelic series); in [12] it was 9.02 upbm affinity estimate (log intensity, higher = more binding, comparable within an allelic series). Moreover, the binding signal in [13] was 8.91 upbm affinity estimate (log intensity, higher = more binding, comparable within an allelic series).
GCACGCCC: the binding signal in assay [1] is 8.91 upbm affinity estimate (log intensity, higher = more binding, comparable within an allelic series); in assay [2], 8.8 upbm affinity estimate (log intensity, higher = more binding, comparable within an allelic series); in assay [3] it was 8.92 upbm affinity estimate (log intensity, higher = more binding, comparable within an allelic series); in [4], 8.82 upbm affinity estimate (log intensity, higher = more binding, comparable within an allelic series); in assay [5] it was 8.88 upbm affinity estimate (log intensity, higher = more binding, comparable within an allelic series); in assay [6] it was 8.84 upbm affinity estimate (log intensity, higher = more binding, comparable within an allelic series). Also, the binding signal in assay [7] was 8.88 upbm affinity estimate (log intensity, higher = more binding, comparable within an allelic series); in assay [8] it was 8.97 upbm affinity estimate (log intensity, higher = more binding, comparable within an allelic series); in [9] it was 8.92 upbm affinity estimate (log intensity, higher = more binding, comparable within an allelic series); in assay [10], 8.91 upbm affinity estimate (log intensity, higher = more binding, comparable within an allelic series); in assay [11], 8.87 upbm affinity estimate (log intensity, higher = more binding, comparable within an allelic series); in assay [12], 8.94 upbm affinity estimate (log intensity, higher = more binding, comparable within an allelic series). Further, the binding signal in assay [13] was 8.8 upbm affinity estimate (log intensity, higher = more binding, comparable within an allelic series).
GTATCATA: the binding signal in [1] was 11.5 upbm affinity estimate (log intensity, higher = more binding, comparable within an allelic series); in assay [2] it was 10.5 upbm affinity estimate (log intensity, higher = more binding, comparable within an allelic series); in assay [3], 11.5 upbm affinity estimate (log intensity, higher = more binding, comparable within an allelic series); in [4] it was 9.93 upbm affinity estimate (log intensity, higher = more binding, comparable within an allelic series); in [5], 10.8 upbm affinity estimate (log intensity, higher = more binding, comparable within an allelic series); in [6] it was 11.2 upbm affinity estimate (log intensity, higher = more binding, comparable within an allelic series). Moreover, the binding signal in assay [7] is 10.6 upbm affinity estimate (log intensity, higher = more binding, comparable within an allelic series); in assay [8], 11.5 upbm affinity estimate (log intensity, higher = more binding, comparable within an allelic series); in assay [9] it was 11.3 upbm affinity estimate (log intensity, higher = more binding, comparable within an allelic series); in assay [10] it was 11.4 upbm affinity estimate (log intensity, higher = more binding, comparable within an allelic series); in assay [11], 11.3 upbm affinity estimate (log intensity, higher = more binding, comparable within an allelic series); in assay [12] it was 11.2 upbm affinity estimate (log intensity, higher = more binding, comparable within an allelic series). Further, the binding signal in assay [13] is 11.3 upbm affinity estimate (log intensity, higher = more binding, comparable within an allelic series).
Turning to CCCTCGGC, the binding signal is 9.06 upbm affinity estimate (log intensity, higher = more binding, comparable within an allelic series) in assay [1]; 8.91 upbm affinity estimate (log intensity, higher = more binding, comparable within an allelic series) in assay [2]; 9.09 upbm affinity estimate (log intensity, higher = more binding, comparable within an allelic series) in assay [3]; 8.86 upbm affinity estimate (log intensity, higher = more binding, comparable within an allelic series) in assay [4]; 9.04 upbm affinity estimate (log intensity, higher = more binding, comparable within an allelic series) in [5]; 9.07 upbm affinity estimate (log intensity, higher = more binding, comparable within an allelic series) in assay [6]. For the same sequence, the binding signal in assay [7] was 8.97 upbm affinity estimate (log intensity, higher = more binding, comparable within an allelic series); in assay [8], 9.07 upbm affinity estimate (log intensity, higher = more binding, comparable within an allelic series); in assay [9], 9.11 upbm affinity estimate (log intensity, higher = more binding, comparable within an allelic series); in assay [10], 8.99 upbm affinity estimate (log intensity, higher = more binding, comparable within an allelic series); in assay [11], 8.92 upbm affinity estimate (log intensity, higher = more binding, comparable within an allelic series); in assay [12], 9.04 upbm affinity estimate (log intensity, higher = more binding, comparable within an allelic series). Besides, the binding signal in assay [13] was 9.03 upbm affinity estimate (log intensity, higher = more binding, comparable within an allelic series).

(Values after paper PMC11006913.)
